PubChem BioAssay (Tox21)
Inconclusive results are not listed. Activity calls are given as the source filed them. Unless noted, calls follow the shape of the dose curve; as a rule, active = well fitted curve in the direction sought with a large enough effect in the repeat runs; inconclusive = weak or mixed curves; inactive = no such curve, though single readings can be large; an effect the other way counts as inactive or inconclusive.

Key:
[1] = qHTS assay to identify aromatase inhibitors - cell viability counter screen (AID 743084);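 also: cells stimulated with testosterone during compound exposure; nearly all actives have a fitted effect of over 55% in size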
[2] = target: Aryl hydrocarbon receptor (Homo sapiens) (UniProt P35869); assay: qHTS assay to identify small molecule that activate the aryl hydrocarbon receptor (AhR) signaling pathway (AID 743085); also: nearly all actives have a fitted effect of over 15% in size; also: potency is read from the fitted curve at half-maximal effect;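 as to activation: HG2L7.5c1 human HepG2 liver cells with stably integrated DRE-driven firefly reporter; series mostly up to about 70 µM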
Chain of Aryl hydrocarbon receptor (Homo sapiens) (P35869 whole entry, looked up): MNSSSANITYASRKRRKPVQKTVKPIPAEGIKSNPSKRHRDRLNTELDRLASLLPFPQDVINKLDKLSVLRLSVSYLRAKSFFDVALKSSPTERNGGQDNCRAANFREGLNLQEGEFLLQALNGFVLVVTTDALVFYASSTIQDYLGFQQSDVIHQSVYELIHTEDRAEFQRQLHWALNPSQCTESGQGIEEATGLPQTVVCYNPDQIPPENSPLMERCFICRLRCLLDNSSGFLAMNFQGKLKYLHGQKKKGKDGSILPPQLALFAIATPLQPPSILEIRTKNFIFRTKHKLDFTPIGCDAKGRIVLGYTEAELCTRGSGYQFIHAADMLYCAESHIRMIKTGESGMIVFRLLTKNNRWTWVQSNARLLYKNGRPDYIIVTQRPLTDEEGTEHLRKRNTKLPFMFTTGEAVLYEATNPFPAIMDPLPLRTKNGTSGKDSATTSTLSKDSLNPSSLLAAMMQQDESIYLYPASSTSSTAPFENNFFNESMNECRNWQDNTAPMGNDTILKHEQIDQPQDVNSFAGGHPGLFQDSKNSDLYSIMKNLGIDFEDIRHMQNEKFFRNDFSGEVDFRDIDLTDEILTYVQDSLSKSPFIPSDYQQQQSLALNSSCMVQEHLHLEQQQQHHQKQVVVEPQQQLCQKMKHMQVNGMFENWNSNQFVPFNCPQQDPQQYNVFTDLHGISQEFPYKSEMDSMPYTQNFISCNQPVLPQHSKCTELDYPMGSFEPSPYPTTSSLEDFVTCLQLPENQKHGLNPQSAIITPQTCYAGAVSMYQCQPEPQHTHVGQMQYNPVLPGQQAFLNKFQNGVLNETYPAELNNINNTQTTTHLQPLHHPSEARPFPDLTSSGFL
Outline: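 Steps: seed HepG2-AhR-luc cells; allow 5 h at 37C; pin-transfer test compound or vehicle; incubate 24 h at 37C; add viability dye (30 min, 37C) and read fluorescence; add luciferase substrate (30 min, RT) and read luminescence.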

[3] = qHTS assay to identify small molecule that activate the aryl hydrocarbon receptor (AhR) signaling pathway - cell viability counter screen (AID 743086);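 also: HepG2 liver cells carrying the AhR DRE luciferase reporter; series mostly up to about 70 µM; nearly all actives have a fitted effect of over 45% in size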
Outline: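 Cytotoxicity counter screen: CellTiter-Fluor signal (30 min, 37 C) in 4000 HepG2 cells/well carrying the DRE-luciferase reporter, following 24 h compound exposure at 37 C.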

[4] = target: Peroxisome proliferator-activated receptor gamma (Homo sapiens) (UniProt P37231); assay: qHTS assay to identify small molecule agonists of the peroxisome proliferator-activated receptor gamma (PPARg) signaling pathway (AID 743094; active = well fitted activation curve with a large enough effect in the signal ratio in the repeat runs, not every such curve was filed as active; the % refers to the signal ratio)
Chain of Peroxisome proliferator-activated receptor gamma (Homo sapiens) (P37231 whole entry, looked up): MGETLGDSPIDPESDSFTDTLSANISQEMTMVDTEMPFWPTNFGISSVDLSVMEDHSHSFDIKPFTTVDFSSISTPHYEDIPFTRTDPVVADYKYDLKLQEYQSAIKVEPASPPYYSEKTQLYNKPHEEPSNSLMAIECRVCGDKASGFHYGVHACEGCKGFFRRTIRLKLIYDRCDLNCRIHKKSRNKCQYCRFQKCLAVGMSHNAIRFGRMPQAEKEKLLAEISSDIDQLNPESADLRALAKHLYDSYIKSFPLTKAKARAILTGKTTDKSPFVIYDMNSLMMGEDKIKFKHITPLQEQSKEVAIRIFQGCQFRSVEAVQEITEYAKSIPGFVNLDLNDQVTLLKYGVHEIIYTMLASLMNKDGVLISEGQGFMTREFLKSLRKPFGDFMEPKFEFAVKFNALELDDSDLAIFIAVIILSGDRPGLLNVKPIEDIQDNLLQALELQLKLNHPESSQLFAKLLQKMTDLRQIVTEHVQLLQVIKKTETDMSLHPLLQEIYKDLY
Outline: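 Fluorescence-based beta-lactamase readout in HEK293H PPARg UAS-bla cells after 17 h compound exposure (37C) and 1 h B/G FRET substrate incubation at room temperature.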

[5] = qHTS assay to identify small molecule antagonists of the peroxisome proliferator-activated receptor gamma (PPARg) signaling pathway - cell viability counter screen (AID 743194); also: nearly all actives have a fitted effect of over 55% in size
Outline: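 Viability was measured as CellTiter-Glo luminescence in GeneBLAzer PPARg UAS-bla HEK293H cells. These cells had been exposed 17 h at 37 C to compounds together with rosiglitazone at 50 nM final, with the beta-lactamase readout taken in the same wells.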

[6] = qHTS assay for small molecule agonists of the antioxidant response element (ARE) signaling pathway (AID 743202; active = well fitted activation curve with a large enough effect in the signal ratio in the repeat runs, not every such curve was filed as active; the % refers to the signal ratio; also: potency is read from the fitted curve at half-maximal effect)
Outline: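 Beta-lactamase reporter activity, read as fluorescence intensity, reflects ARE/Nrf2 pathway induction in HepG2 cells after 16 h compound exposure at 37 C; substrate loading was 2 h at room temperature.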

[7] = qHTS assay for small molecule agonists of the antioxidant response element (ARE) signaling pathway - cell viability counter screen (AID 743203; calls by dose curve; also: nearly all actives have a fitted effect of over 55% in size)
Outline: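 Parallel cytotoxicity read-out for the ARE-bla screen: HepG2 reporter cells, 16 hrs with compounds, then CellTiter-Glo luminescence.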

[8] = qHTS assay for small molecule activators of the heat shock response signaling pathway (AID 743210; active = well fitted activation curve with a large enough effect in the signal ratio in the repeat runs, with a control signal flat, not every such curve was filed as active; the % refers to the signal ratio;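 also: HeLa cells with beta-lactamase reporter driven by heat shock elements; series mostly up to about 63 µM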)
Outline: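 Fluorescence from a cleaved B/G FRET substrate (2.5 h, room temp) reports HSE-driven beta-lactamase in HeLa cells treated 5 h at 37 C with DMSO-dissolved compounds.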

[9] = target: Peroxisome proliferator-activated receptor gamma (Homo sapiens) (UniProt P37231); assay: qHTS assay to identify small molecule antagonists of the peroxisome proliferator-activated receptor gamma (PPARg) signaling pathway (AID 743191; calls by dose curve; also: series mostly up to about 63 µM; nearly all actives have a fitted effect of over 30% in size)
Outline: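 Beta-lactamase reporter under UAS control in HEK293H PPARg-bla cells; compound treatment 17 h at 37C. Read-out: fluorescence intensity after 1 h room-temperature incubation with LiveBLAzer B/G FRET substrate.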

[10] = qHTS assay for small molecule activators of the heat shock response signaling pathway - cell viability counter screen (AID 743209); also: nearly all actives have a fitted effect of over 50% in size
Outline: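 To flag cytotoxic compounds, HSE-bla HeLa cells plated at 1500 cells/well were dosed for 5 h at 37 C, followed by the reporter FRET read and then CellTiter-Glo, with luminescence recorded 30 min after reagent addition.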

Measured: Potency

Cc1c(Cl)cccc1Nc1ccccc1C(=O)O
active: [6] 26.6 µM
not listed: [9] | [10]
inactive: all other assays above

CC(C)=CCCC(C)C=O (configuration not stated)
not listed: [5] | [6]
inactive: all other assays above

C=CC(=O)OCCCCCCCCCC
not listed: [9]
inactive: all other assays above

COc1cc(C)c(Cc2cnc(N)nc2N)cc1OC
not listed: [9]
inactive: all other assays above

NC(=O)c1ccccc1C(N)=O
active: [2] 54.7 µM | [6] 24.4 µM
not listed: [9] | [10]
inactive: all other assays above

CCCCOc1ccc(N)cc1
not listed: [9]
inactive: all other assays above

O=C(O)c1ccc2cc(O)ccc2c1
not listed: [9]
inactive: all other assays above

O=C(OC1C[C@H]2CC[C@@H](C1)[N+]21CCCC1)C(O)(c1ccccc1)c1ccccc1 (some centres not stated)
not listed: [9]
inactive: all other assays above

O=C1OC(=O)C2CC=CCC12 (configuration not stated)
not listed: [8] | [9]
inactive: all other assays above

CC(C)NC(=O)c1ccccc1N
not listed: [9]
inactive: all other assays above

CCCC(=O)OCCC(C)C
not listed: [9] | [10]
inactive: all other assays above

CC(C(=O)O)c1ccc2c(c1)Cc1cccnc1O2 (configuration not stated)
not listed: [9]
inactive: all other assays above

Clc1cccc(C(c2ccc3nc[nH]c3c2)n2ccnc2)c1 (configuration not stated)
active: [2] 2.66 µM
not listed: [9]
inactive: all other assays above

CC(=O)c1ccc(Cl)c(Cl)c1Cl
not listed: [9]
inactive: all other assays above

CCC(CC)C(=O)O
not listed: [9]
inactive: all other assays above

Oc1ccc(Oc2ccccc2)cc1
active: [6] 18.3 µM
not listed: [9]
inactive: all other assays above

N#Cc1ccc(CC(=O)c2cccc(C(F)(F)F)c2)cc1
not listed: [9]
inactive: all other assays above

O=C(O)c1cc(C(=O)O)cc([N+](=O)[O-])c1
not listed: [9]
inactive: all other assays above

CCCCCCCCC(=O)OCC(C)OC(=O)CCCCCCCC (configuration not stated)
not listed: [8] | [9] | [10]
inactive: all other assays above

FC1(F)C(F)(F)C(F)(F)C2(F)C(F)(C1(F)F)C(F)(F)C(F)(F)C1(F)C(F)(F)C(F)(F)C(F)(F)C(F)(F)C12F (configuration not stated)
not listed: [9]
inactive: all other assays above

CC1=C(C)C(=O)C(CCCCC#CCCCC#CCO)=C(C)C1=O
active: [2] 11.9 µM | [6] 23.7 µM
inactive: [1] | [3] | [4] | [5] | [7]

O=C(O)c1ccc(O)c(O)c1
not listed: [9]
inactive: all other assays above

CCC(=O)O[C@@H]1C[C@H]2CC[C@]1(C)C2(C)C
not listed: [9]
inactive: all other assays above

CCN(CCCCOC(=O)c1ccc(OC)c(OC)c1)C(C)Cc1ccc(OC)cc1 (configuration not stated)
not listed: [9] | [10]
inactive: all other assays above

O=C(O)c1ccccc1-n1cc(C(=O)O)c(=O)c2cc(Nc3c(F)cc(F)cc3Cl)c(Cl)cc21
not listed: [5]
inactive: all other assays above

C=CC(=O)NC(C)(C)C
not listed: [9]
inactive: all other assays above

Cc1ccccc1CCO
not listed: [4] | [10]
inactive: all other assays above
